Holding throughout (test): DAPPL (digital affinity profiling via proximity ligation, sequencing); 10 mM Tris-HCl pH 7.5, 50 mM NaCl, 1 mM DTT, 4% glycerol, room temperature, 30 min; GST-TFs on glutathione beads, 16-mer random dsDNA library, 0.1% formaldehyde crosslink after washing; high values mean tight binding
What all share (details): protein: recombinant; tags: N-terminal GST; dsDNA, one strand shown

Assay [1] concerns the target T1, FLI1 (Homo sapiens, UniProt Q01543 1-452).
T1 sequence: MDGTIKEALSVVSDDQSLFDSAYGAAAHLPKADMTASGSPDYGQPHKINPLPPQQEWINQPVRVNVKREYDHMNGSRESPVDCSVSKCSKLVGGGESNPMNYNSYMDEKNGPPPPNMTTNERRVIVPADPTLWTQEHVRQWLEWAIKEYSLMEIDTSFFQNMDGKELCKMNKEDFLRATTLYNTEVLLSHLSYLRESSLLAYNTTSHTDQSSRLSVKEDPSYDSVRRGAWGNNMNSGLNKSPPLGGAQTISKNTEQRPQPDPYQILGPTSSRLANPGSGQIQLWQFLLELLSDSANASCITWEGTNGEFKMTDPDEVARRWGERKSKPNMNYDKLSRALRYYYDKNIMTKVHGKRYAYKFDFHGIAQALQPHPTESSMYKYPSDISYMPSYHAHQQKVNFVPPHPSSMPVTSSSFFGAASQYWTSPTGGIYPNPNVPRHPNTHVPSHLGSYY
The procedure, abridged: (§1)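 Each value of binding signal is a hexamer's read frequency for a factor divided by the same hexamer's frequency in the tag-only sample. Barcoded, bead-captured GST fusions of human transcription factors made in yeast were pooled with that sample and incubated with 200 nmole of a random double-stranded 16-mer DNA library in Tris/NaCl/DTT/glycerol buffer at room temperature for 30 min. Washing, 0.1% formaldehyde crosslinking, proximity ligation, PCR and Illumina NextSeq500 sequencing followed.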

The target in assay [2] is T2, ELK1 (Homo sapiens, UniProt P19419 1-428).
T2 sequence: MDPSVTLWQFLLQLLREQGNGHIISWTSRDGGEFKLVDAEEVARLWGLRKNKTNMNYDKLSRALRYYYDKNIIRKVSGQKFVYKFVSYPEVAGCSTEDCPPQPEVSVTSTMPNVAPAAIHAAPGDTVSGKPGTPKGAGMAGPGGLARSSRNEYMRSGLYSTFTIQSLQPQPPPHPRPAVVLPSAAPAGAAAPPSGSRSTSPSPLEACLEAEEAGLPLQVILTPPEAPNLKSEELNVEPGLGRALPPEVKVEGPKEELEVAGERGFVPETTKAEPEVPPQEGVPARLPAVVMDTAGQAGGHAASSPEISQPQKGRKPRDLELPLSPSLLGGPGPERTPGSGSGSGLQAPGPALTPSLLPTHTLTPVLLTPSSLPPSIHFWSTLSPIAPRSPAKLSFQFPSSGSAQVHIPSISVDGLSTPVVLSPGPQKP
The procedure, abridged:
as §1

The target of assay [3] is T3, GABPA (Homo sapiens, UniProt Q06546 1-454).
T3 sequence: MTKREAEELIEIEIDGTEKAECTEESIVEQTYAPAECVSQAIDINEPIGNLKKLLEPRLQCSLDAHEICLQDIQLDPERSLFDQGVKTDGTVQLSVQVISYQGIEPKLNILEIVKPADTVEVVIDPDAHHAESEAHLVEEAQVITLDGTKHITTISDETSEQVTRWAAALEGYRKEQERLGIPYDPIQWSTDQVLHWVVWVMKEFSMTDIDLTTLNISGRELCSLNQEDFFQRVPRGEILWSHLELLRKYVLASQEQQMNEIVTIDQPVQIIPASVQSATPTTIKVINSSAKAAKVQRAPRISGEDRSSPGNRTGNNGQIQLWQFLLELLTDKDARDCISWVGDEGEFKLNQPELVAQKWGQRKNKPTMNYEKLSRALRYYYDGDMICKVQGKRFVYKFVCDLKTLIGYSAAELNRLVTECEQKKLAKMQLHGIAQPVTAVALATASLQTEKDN
The procedure, abridged: as §1

Assay [4] has as its target T4, ERG (Homo sapiens, UniProt P11308 1-479).
T4 sequence: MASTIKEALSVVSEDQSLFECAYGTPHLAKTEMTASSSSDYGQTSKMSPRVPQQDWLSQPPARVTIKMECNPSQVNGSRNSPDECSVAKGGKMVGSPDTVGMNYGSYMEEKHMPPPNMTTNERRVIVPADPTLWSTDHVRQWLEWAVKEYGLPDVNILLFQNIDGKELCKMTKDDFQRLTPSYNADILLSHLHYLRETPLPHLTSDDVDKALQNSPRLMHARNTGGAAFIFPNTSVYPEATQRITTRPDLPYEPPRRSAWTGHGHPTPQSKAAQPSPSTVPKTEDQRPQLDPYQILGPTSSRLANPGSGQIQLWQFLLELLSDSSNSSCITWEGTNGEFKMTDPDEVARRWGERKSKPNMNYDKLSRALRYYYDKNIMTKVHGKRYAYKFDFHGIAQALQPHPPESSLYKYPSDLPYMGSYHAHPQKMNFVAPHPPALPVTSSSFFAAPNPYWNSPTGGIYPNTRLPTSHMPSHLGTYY
The procedure, abridged: as §1

The target of assay [5] is ELF1 (Homo sapiens, UniProt P32519 1-619). The procedure, abridged:
as §1

Assay [6] has as its target T5, EHF (Homo sapiens, UniProt Q9NZC4 1-300).
T5 sequence: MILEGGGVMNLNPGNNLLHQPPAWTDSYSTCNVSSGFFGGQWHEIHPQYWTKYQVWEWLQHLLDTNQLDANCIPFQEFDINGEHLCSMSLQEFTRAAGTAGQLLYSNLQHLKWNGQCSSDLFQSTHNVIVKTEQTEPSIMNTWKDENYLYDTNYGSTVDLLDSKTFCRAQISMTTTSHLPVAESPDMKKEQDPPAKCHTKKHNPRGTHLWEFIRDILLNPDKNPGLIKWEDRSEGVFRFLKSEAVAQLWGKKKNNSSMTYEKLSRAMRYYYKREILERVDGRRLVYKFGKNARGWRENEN
The procedure, abridged:
as §1

Assay [7] deals with SPI1 (Homo sapiens, UniProt P17947 1-270). The procedure, abridged:
as §1

For assay [8], the target named is SPIB (Homo sapiens, UniProt Q01892 1-262). The procedure, abridged: as §1
Assay [9] concerns the target T6, ELK3 (Homo sapiens, UniProt P41970 1-407).
T6 sequence: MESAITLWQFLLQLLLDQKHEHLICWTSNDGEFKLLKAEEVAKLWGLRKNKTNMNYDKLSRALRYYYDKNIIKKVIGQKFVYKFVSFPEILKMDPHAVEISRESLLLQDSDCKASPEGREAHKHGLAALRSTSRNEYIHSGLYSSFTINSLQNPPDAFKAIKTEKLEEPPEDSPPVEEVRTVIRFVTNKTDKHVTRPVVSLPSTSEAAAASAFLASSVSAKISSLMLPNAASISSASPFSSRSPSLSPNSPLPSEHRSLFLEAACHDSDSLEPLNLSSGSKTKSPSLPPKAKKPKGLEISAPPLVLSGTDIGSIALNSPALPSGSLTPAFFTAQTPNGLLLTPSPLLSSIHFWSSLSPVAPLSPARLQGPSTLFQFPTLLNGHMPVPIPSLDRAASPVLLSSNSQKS
The procedure, abridged: as §1

Assay [10] concerns the target T7, FEV (Homo sapiens, UniProt Q99581 1-238).
T7 sequence: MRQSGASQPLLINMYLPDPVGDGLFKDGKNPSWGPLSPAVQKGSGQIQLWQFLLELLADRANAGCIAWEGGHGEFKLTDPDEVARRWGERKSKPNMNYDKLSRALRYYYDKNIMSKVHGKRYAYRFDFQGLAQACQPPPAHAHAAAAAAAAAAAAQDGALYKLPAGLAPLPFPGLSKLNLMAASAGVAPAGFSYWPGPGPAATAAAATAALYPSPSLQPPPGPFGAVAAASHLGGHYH
The procedure, abridged: as §1

Assay [11] concerns the target ETV5 (Homo sapiens, UniProt P41161 1-510). The procedure, abridged:
as §1

Assay [12] has as its target T8, SPIC (Homo sapiens, UniProt Q8N5J4 1-248).
T8 sequence: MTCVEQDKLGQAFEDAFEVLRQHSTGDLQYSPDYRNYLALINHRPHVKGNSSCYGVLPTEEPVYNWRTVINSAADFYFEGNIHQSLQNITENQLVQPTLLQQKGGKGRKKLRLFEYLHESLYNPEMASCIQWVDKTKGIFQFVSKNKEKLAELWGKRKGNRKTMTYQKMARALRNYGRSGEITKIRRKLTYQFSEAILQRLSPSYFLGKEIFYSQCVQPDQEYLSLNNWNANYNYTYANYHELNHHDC
The procedure, abridged:
as §1

Assay [13] deals with ELF4 (Homo sapiens, UniProt Q99607 1-663). The procedure, abridged: as §1
The target in assay [14] is T9, ELK4 (Homo sapiens, UniProt P28324-2 1-405).
T9 sequence: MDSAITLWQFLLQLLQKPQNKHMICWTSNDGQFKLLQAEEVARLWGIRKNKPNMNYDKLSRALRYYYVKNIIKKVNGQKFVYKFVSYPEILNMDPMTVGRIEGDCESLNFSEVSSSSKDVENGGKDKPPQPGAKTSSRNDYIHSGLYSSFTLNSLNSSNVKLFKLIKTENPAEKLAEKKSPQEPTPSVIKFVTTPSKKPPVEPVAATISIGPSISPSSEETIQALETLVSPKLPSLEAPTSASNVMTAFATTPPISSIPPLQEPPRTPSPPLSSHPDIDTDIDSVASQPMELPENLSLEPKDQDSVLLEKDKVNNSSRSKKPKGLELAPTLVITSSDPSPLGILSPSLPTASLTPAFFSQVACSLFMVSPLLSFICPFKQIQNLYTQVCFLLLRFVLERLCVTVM
The procedure, abridged:
as §1

Assay [15] deals with T10, ETV2 (Homo sapiens, UniProt O00321 1-342).
T10 sequence: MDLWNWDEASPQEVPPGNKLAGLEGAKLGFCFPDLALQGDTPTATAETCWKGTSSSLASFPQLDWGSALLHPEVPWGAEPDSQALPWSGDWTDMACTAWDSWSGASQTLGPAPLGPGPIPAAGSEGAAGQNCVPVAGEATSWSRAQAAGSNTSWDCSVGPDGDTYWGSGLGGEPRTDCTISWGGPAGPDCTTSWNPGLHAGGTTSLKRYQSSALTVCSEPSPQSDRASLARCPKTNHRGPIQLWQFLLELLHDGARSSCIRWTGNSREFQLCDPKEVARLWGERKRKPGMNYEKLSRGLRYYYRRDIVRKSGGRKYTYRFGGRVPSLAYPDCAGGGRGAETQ
The procedure, abridged:
as §1

Assay [16] deals with T11, ELF3 (Homo sapiens, UniProt P78545 1-371).
T11 sequence: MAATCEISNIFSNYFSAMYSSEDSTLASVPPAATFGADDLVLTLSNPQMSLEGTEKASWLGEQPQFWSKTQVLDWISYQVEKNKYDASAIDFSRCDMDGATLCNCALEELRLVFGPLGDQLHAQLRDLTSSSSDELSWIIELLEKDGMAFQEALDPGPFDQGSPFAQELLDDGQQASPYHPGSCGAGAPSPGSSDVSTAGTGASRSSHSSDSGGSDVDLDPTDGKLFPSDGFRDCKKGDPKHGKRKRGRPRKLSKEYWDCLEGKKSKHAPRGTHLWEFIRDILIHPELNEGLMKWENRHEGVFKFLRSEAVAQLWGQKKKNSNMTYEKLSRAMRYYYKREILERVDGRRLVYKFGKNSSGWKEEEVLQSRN
The procedure, abridged: as §1

The target in assay [17] is CRX (Homo sapiens, UniProt O43186 1-299). The procedure, abridged: as §1
Assay [18] addresses ETV1 (Homo sapiens, UniProt P50549 1-477). The procedure, abridged: as §1

ELF1, sequence (P32519 whole entry): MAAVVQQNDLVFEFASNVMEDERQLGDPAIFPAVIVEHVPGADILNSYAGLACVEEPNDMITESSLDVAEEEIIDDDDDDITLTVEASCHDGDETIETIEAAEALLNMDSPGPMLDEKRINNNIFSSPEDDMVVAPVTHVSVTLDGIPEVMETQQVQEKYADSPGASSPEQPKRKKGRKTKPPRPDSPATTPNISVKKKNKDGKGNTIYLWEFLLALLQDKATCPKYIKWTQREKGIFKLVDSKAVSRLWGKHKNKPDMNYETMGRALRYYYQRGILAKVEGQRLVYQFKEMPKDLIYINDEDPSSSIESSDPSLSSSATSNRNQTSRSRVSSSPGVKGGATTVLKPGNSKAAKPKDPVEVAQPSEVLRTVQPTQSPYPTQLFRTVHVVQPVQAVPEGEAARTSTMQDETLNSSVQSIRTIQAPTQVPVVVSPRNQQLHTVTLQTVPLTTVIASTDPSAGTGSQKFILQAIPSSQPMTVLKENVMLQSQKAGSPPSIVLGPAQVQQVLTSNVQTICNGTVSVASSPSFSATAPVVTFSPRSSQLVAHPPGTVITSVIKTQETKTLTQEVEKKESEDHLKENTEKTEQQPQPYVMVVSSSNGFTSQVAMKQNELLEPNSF
ETV1, sequence (P50549 whole entry): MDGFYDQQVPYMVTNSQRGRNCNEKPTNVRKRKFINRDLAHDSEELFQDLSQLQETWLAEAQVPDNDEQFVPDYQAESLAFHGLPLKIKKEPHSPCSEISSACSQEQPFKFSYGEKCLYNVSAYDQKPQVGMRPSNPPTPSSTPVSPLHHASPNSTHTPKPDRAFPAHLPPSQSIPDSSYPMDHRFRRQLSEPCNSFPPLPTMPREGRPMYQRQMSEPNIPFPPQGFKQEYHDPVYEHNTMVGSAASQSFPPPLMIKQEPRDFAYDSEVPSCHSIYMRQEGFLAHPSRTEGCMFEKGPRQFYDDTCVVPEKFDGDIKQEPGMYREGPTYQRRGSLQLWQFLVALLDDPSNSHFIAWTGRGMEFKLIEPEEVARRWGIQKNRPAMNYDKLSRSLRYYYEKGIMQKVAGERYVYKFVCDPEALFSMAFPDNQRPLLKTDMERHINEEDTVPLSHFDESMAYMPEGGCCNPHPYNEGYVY
ETV5, sequence (P41161 whole entry): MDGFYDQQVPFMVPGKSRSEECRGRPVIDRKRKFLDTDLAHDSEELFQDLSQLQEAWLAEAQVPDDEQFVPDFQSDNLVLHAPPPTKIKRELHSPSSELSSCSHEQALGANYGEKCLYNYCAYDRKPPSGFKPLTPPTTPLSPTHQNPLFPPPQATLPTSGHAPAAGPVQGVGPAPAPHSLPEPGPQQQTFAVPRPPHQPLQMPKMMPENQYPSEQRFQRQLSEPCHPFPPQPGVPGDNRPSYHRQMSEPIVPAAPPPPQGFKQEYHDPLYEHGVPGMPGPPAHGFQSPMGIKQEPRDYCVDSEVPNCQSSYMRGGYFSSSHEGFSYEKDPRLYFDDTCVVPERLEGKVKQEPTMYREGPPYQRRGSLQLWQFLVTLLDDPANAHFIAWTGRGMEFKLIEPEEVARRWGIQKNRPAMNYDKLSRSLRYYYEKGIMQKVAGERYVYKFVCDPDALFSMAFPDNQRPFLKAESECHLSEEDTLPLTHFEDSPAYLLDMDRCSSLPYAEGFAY
CRX, sequence (O43186 whole entry): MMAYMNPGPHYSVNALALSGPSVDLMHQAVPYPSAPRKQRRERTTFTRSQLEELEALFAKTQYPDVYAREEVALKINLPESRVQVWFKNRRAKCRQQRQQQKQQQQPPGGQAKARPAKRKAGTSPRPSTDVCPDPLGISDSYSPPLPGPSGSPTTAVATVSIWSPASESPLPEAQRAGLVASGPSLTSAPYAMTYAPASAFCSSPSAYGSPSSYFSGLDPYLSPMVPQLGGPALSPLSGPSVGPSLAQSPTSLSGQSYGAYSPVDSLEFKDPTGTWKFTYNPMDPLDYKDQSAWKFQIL
ELF4, sequence (Q99607 whole entry): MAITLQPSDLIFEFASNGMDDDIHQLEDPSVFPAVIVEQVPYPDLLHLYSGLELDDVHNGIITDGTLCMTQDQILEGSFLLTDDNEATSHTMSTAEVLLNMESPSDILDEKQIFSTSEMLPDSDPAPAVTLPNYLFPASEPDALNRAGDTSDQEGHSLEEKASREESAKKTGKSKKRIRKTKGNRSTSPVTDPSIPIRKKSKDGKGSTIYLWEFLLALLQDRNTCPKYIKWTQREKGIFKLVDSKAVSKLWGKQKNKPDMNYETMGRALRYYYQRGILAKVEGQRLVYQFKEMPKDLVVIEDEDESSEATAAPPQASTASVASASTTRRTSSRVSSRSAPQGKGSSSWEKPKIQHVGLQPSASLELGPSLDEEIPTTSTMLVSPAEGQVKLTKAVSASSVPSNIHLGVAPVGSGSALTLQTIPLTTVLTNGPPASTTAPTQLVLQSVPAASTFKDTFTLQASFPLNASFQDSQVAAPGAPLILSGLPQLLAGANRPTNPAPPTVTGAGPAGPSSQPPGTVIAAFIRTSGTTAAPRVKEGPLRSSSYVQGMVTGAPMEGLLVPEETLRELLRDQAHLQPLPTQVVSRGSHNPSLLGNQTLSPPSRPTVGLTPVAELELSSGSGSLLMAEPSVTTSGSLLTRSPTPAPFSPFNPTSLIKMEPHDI
SPIB, sequence (Q01892 whole entry): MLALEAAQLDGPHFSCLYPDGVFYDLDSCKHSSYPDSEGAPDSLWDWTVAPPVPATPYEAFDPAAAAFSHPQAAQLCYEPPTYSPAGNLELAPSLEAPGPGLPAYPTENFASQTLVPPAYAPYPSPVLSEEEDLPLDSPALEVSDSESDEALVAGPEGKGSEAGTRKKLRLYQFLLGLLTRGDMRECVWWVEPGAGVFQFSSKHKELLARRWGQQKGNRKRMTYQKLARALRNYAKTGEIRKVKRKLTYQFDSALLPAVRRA

Take CCATCA: the binding signal in assay [1] is 1.26 fold enrichment (6-mer frequency, TF over GST control); in assay [2], 1.21 fold enrichment (6-mer frequency, TF over GST control); in assay [3], 1.22 fold enrichment (6-mer frequency, TF over GST control); in assay [4], 1.15 fold enrichment (6-mer frequency, TF over GST control); in assay [5] it was 1.29 fold enrichment (6-mer frequency, TF over GST control); in assay [6], 1.18 fold enrichment (6-mer frequency, TF over GST control). Besides, the binding signal in assay [7] was 1.19 fold enrichment (6-mer frequency, TF over GST control); in [8], 1.17 fold enrichment (6-mer frequency, TF over GST control); in [9], 1.2 fold enrichment (6-mer frequency, TF over GST control); in assay [10], 1.13 fold enrichment (6-mer frequency, TF over GST control); in assay [11] it was 1.23 fold enrichment (6-mer frequency, TF over GST control); in assay [12] it was 1.09 fold enrichment (6-mer frequency, TF over GST control). Besides, the binding signal was 1.2 fold enrichment (6-mer frequency, TF over GST control) in assay [13]; 1.24 fold enrichment (6-mer frequency, TF over GST control) in assay [14]; 1.11 fold enrichment (6-mer frequency, TF over GST control) in [15]; 1.28 fold enrichment (6-mer frequency, TF over GST control) in assay [16]; 1.04 fold enrichment (6-mer frequency, TF over GST control) in [17]; 1.13 fold enrichment (6-mer frequency, TF over GST control) in assay [18].

In the case of ATACGT, the binding signal in [1] was 1.12 fold enrichment (6-mer frequency, TF over GST control); in [2], 1.14 fold enrichment (6-mer frequency, TF over GST control); in [3] it was 1.11 fold enrichment (6-mer frequency, TF over GST control); in assay [4], 1.09 fold enrichment (6-mer frequency, TF over GST control); in assay [5] it was 1.11 fold enrichment (6-mer frequency, TF over GST control); in assay [6], 1.24 fold enrichment (6-mer frequency, TF over GST control). Also, the binding signal in [7] was 1.06 fold enrichment (6-mer frequency, TF over GST control); in [8], 1.13 fold enrichment (6-mer frequency, TF over GST control); in assay [9] it was 1.12 fold enrichment (6-mer frequency, TF over GST control); in assay [10], 1.11 fold enrichment (6-mer frequency, TF over GST control); in [11], 1.13 fold enrichment (6-mer frequency, TF over GST control); in assay [12] it was 1.09 fold enrichment (6-mer frequency, TF over GST control). The binding signal in assay [13] is 1.08 fold enrichment (6-mer frequency, TF over GST control); in assay [14], 1.15 fold enrichment (6-mer frequency, TF over GST control); in assay [15] it was 1.04 fold enrichment (6-mer frequency, TF over GST control); in assay [16], 1.1 fold enrichment (6-mer frequency, TF over GST control); in assay [17], 1.01 fold enrichment (6-mer frequency, TF over GST control); in assay [18] it was 1.13 fold enrichment (6-mer frequency, TF over GST control).
